Screening data from PubChem.
This is a sample that favours compounds with a hit; in the whole collection about 10% have one here.
RORgamma inh: blocks mouse ROR gamma transcriptional activity; P51450; Potency, µM (top dose mostly 53.6 µM), for the others: top-dose activity change, negative = inhibition, usual class: inhibitors; 310,000 compounds, 5.4% hits; Drosophila S2 Gal4-RORgamma UAS-luciferase reporter, 20 h; AID 2551; also: % is scaled to controls: 0 for no effect and ±100 for the full control effect; nearly all actives have a fitted effect of over 60% in size
Target sequence (P51450 whole entry, looked up, the tested form may be a part): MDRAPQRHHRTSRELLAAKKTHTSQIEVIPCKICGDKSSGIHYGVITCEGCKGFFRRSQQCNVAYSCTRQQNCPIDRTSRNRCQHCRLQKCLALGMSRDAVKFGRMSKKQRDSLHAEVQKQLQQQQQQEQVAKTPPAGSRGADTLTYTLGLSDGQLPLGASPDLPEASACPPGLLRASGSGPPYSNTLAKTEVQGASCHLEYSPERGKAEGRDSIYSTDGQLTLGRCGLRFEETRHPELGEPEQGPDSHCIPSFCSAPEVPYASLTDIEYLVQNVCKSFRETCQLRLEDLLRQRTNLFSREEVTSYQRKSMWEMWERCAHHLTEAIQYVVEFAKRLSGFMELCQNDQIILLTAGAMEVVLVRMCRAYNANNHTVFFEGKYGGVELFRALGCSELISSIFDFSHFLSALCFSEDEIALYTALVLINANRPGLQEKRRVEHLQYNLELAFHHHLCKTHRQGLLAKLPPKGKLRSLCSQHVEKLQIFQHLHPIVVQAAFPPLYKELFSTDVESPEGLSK
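Stably transfected Drosophila Schneider cells are the test system, with ROR gamma fused to Gal4 and luciferase under UAS control; luminescence is read after 20 hr of 700 uM copper sulfate induction at ambient temperature.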
MCF10A rereplic: DNA re-replication induction in MCF 10a cells | MCF 10A DNA re-replication, Hoechst nuclear intensity, 48 h | 350,000 compounds, 2.9% hits | Potency, µM (titrated, usually from 46.1 µM), for inactives: top-dose activity, positive = re-replication, actives largely listed as activators; also: % of control where 0% means no effect; nearly all actives have a fitted effect of over 50% in size
VP16 counter: inhibits Gal4-VP16 luciferase reporter, ROR gamma counter-screen. Drosophila S2 Gal4-VP16 UAS-luciferase, luminescence, 20 h. Potency, µM (titrated, usually from 53.6 µM), for inactives: at the highest dose activity, negative = inhibition, most hits filed as inhibitors. 310,000 compounds, 3.5% hits;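 also: Gal4-VP16 expression switched on by copper sulfate through the metallothionein promoter; % is scaled to controls: 0 for no effect and ±100 for the full control effect; nearly all actives have a fitted effect of over 50% in size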
KB-V1 MDR tox: kills drug-selected multidrug resistant KB-V1 cells. KB-V1 MDR cells viability, CellTiter-Glo, 72 h. Potency, µM (series often up to 46.1 µM), most hits filed as cytotoxic. 400,000 compounds, 3.4% hits; also: % is scaled to controls: 0 for no effect and ±100 for the full control effect; nearly all actives have a fitted effect of over 60% in size
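Cells of the MDR subline KB-V1 are plated, dosed with compound at multiple concentrations, and incubated 72 h at 37 degrees C; CellTiter-Glo is then added and luminescence read after 10 min.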
KB-3-1 tox: kills parental KB-3-1 adenocarcinoma cells; KB-3-1 viability, CellTiter-Glo ATP luminescence, 72 h; Potency, µM (highest dose often 46.1 µM), hits mostly cytotoxic; 400,000 compounds, 1.4% hits; AID 1347075; also: % is scaled to controls: 0 for no effect and ±100 for the full control effect; nearly all actives have a fitted effect of over 60% in size
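Cytotoxicity measured as CellTiter-Glo luminescence after 72 h at 37 C. Compound titrations were pinned onto drug-naive KB-3-1 parental adenocarcinoma cells grown in DMEM with 10% FBS, and normalized data fitted to concentration-response curves.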
SW480 rerep: inducers of DNA re-replication in SW480 colon cancer cells; SW480 DNA re-replication, Hoechst DNA content imaging, 48 h; AID 624297; Potency, µM (top dose mostly 46.1 µM), inactives show top-dose re-replication activation, most hits filed as activators; 340,000 compounds, 1.8% hits; also: % of control where 0% means no effect; nearly all actives have a fitted effect of over 55% in size
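SW480 cells exposed to compounds for 48 hr at 37 C, 5% CO2, then Hoechst-stained 40 min. Nuclear DNA content imaged by fluorescence scanning (405 nm excitation, 500-530 nm emission); re-replication scored as increased high-intensity nuclei.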
* hit, by the source's call; i = inactive; ? = inconclusive; nt = not tested or not shown; [ ] = remark or other dose. Calls follow the shape of the dose curve; as a rule, active = well fitted curve in the direction sought with a large enough effect; inconclusive = small, poorly fitted or top-dose-only effect, or another doubt; inactive = no such curve, though single readings can be large; an effect the other way counts as inactive or inconclusive. Potency is read from the fitted curve at half-maximal effect.

SMILES	RORgamma inh	MCF10A rereplic	VP16 counter	KB-V1 MDR tox	KB-3-1 tox	SW480 rerep
Cc1ccc(-c2nc(CSCC(=O)NCc3cccnc3)c(C)o2)cc1	5%	0%	-19%	3.7µM*	?	0%
CN(C)CCCNc1nccc(N2CCN(C)CC2)n1	nt	nt	nt	i	i	nt
COc1ccc(C(=O)/C=C/C(=O)N(Cc2ccc3c(c2)OCO3)C(C(=O)NC2CCCCC2)c2ccncc2)c(O)c1 (stereo not given)	?	?	?	2.1µM*	?	?
Cc1cc2nc(CCN(C(=S)NCC(C)C)C3CCCC3)[nH]c2cc1C	7.1µM*	3%	?	16µM*	i	-2%
Cn1c(CS(=O)Cc2c(Cl)cccc2Cl)nnc1SCc1c(Cl)cccc1Cl (stereo not given)	36%	22%	5%	5.8µM*	i	6%
COc1ccc(CC(=O)N2N=C(C)CC2(O)c2cccnc2)cc1 (stereo not given)	-45%	6%	-2%	i	i	5%
Cc1onc(-c2ccccc2)c1C(=O)Nc1cc(C(F)(F)F)ccc1N1CCOCC1	-10%	5µM*	2%	5.2µM*	5.8µM*	11µM*
COc1ccccc1OC(=O)c1cc2ccccc2oc1=O	0%	3%	5%	?	i	-2%
O=C(Oc1ccccc1)N1CCC2(CC1)CCN(c1ccncc1)CC2	-11%	nt	-10%	nt	nt	nt
COC(=O)[C@@]1(Cc2ccccc2)C=C[C@@H](C)N1C(=O)c1ccccc1	-14%	nt	9%	nt	nt	nt
Cc1ccc(/C=C2/SC(=S)N(c3ccc(S(=O)(=O)Nc4nccs4)cc3)C2=O)cc1	5.6µM*	13%	0.79µM*	i	i	-6%
COC(=O)C1N2C(=O)N(C)[C@H](C(=O)OC)[C@H]2SC1(C)C (stereo not given in full)	nt	nt	nt	i	i	nt
COc1ccc(OC)c(/C=N\NC(=O)c2cc3c(ccc4ccccc43)o2)c1	-36%	?	-13%	i	i	15%
CCOC(=S)SCC(=O)Nc1nc(-c2ccccc2)cs1	?	21µM*	?	?	6.5µM*	?
CN(C)c1ccc(C(=O)N/N=C/c2cc(Br)cc(Br)c2O)cc1	2.8µM*	2%	5.6µM*	?	?	-135%
CCCC(=O)NC(c1ccccc1OC)c1ccc2cccnc2c1O (stereo not given)	5µM*	17%	2.2µM*	?	?	?
Cc1cc(Nc2ccccc2Cl)nc(-c2ccccc2O)n1	?	?	-2%	i	i	?
O=C(N/N=C1/CCSC1)c1cc(Br)ccc1O	7.9µM*	-52%	-11%[10 µM]	i	i	?
Cc1cc(C)n2nc(SCCC(=O)NCCc3ccccc3)nc2n1	-16%	10%	-9%	15µM*	i	-3%
Cn1nnnc1SCC(=O)Nc1cc(S(=O)(=O)N2CCCCC2)ccc1Cl	nt	-21%	nt	i	i	-2%
CCOC(=O)c1c(C)c(C(=O)Nc2ccc3c(c2)OCCO3)c(C)n1C	23%	?	18%	15µM*	?	4%
CCOC(=O)c1sc(Nc2ccccc2Cl)nc1C	-8%	14%	4%	i	i	-6%
O=S(=O)(Nc1ccc2nc(-c3ccc(F)cc3)oc2c1)c1ccccc1	nt	nt	nt	i	i	nt
COc1ccc(-n2c(=S)[nH]c3cc(C(=O)O)ccc3c2=O)cc1	2%	-20%	0%	i	i	-13%
Cc1ccc(CNC(=O)Cn2c(=O)n(-c3ccc(C)c(F)c3)c(=O)c3sc4ccccc4c32)cc1	nt	nt	nt	i	i	nt
SMILES	RORgamma inh	MCF10A rereplic	VP16 counter	KB-V1 MDR tox	KB-3-1 tox	SW480 rerep
CCCCN(CCCC)S(=O)(=O)c1ccc(C(=O)Nc2nnc(COC)o2)cc1	0.45µM*	?	1µM*	?	?	?
Cc1cc(C(=O)COC(=O)c2ccc(O)cc2O)c(C)n1-c1ccccc1	nt	?	nt	16µM*	?	-5%
O=C(NC(=S)NC1CCCC1)c1ccccc1	7.1µM*	8%	10µM*	i	i	-13%
c1nc2nc(Nc3ccc(N4CCOCC4)cc3)nc(NC3CCCCC3)c2[nH]1	-96%	nt	?	nt	nt	nt
COc1ccccc1NC(=O)CCCn1c(=S)[nH]c2ccccc2c1=O	10µM*	19%	?	i	i	10%
O=C(Cn1c2ncccc2c(=O)n1-c1ccccc1)Nc1ccc(F)c(F)c1	nt	nt	nt	i	i	nt
S=c1[nH]nc(-c2ccco2)n1/N=C/c1c(Cl)cccc1Cl	20%	3%	1%	i	i	-11%
CCCCNC(=O)C1(C)CCCCN1C(=O)c1ccc2sccc2c1 (stereo not given)	nt	nt	nt	i	i	nt
CC1CCCN(c2ccc(C(=O)NCc3ccccc3)cn2)C1 (stereo not given)	8%	?	-6%	i	i	?
COc1cccc(CNCCSc2nnnn2C)c1OCc1ccccc1F	nt	nt	nt	i	i	nt
Oc1ccc(Cl)cc1-c1cc(-c2ccccc2Cl)[nH]n1	4.5µM*	-180%[0.0737 µM]	10µM*	?	?	?
COCCCNC(=S)N(Cc1ccccc1)Cc1ccccc1	16µM*	17%	?	18µM*	i	-5%
Nc1nc(Cl)cc(N2CCCC2)n1	-1%	8%	8%	i	i	-11%
CC(C)(C)OC(=O)N1C(=O)[C@](OC(=O)c2ccccc2)(c2ccc(F)cc2)c2ccccc21	nt	nt	nt	?	i	nt
Cc1ccc(C(NC(=O)NC(C)c2ccccc2)C(Cl)(Cl)Cl)cc1F (stereo not given)	-10%	15µM*	?	21µM*	?	?
O=C(COc1ccccc1)N1N=C(c2cccnc2)CC1(O)C(F)(F)F (stereo not given)	-27%	-60%	19%	i	i	-10%
O=[N+]([O-])c1ccc(-c2ccc(/C=N/Nc3nc(NCc4ccccc4)nc(N4CCOCC4)n3)o2)cc1	13µM*	7.3µM*	?	i	i	9.2µM*
CC(C)(C)c1ccc(OCC(=O)Nc2ccncc2)cc1	?	8%	-8%	i	i	-7%
